This is an account of results in PubChem BioAssay (NCI).

Common to all, as to test: NCI-60 one-dose screen, 48 h (100 = growth as untreated, 0 = no growth, -100 = all killed)
Settings in all cases: 10 µM unless noted

Test [1] has as its system HCT-15 colon.
Test [2] relates to HT29 colon.
The test system of test [3] is SNB-75 CNS.
The subject of test [4] is SNB-19 CNS.
The subject of test [5] is U251 CNS.
For test [6], the system named is PC-3 prostate.
Test [7] concerns SK-MEL-5 melanoma.
The test system of test [8] is UACC-62 melanoma.
Test [9] relates to LOX IMVI melanoma.
Test [10] concerns SK-MEL-28 melanoma.

The panel holds about 83,000 compounds, 20% with a hit somewhere; the sample as a whole holds those more often.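 Note: values are percent growth. 100 is the growth of untreated cells, values between 100 and 0 indicate rising inhibition; between -100 and 0 indicates cell death.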 A number with no mark means an inactive call. The source made the active and inactive calls. The calls were made as follows: active = growth percent below 10; inactive = the rest.

Regarding `NC(N)=Nc1ccc(Nc2cccc(Oc3ccc(Cl)c(C(F)(F)F)c3)c2)cn1`, the growth was 42% in test [1]; 18.9% in [2]; 52.7% in [3]; 24.3% in test [4]; -68.8% (active) in test [5]; -55.8% (active) in test [6]. In addition, the growth in test [7] is 28.3%; in test [8], 45.6%; in [9] it was -97.2% (active); in [10] it was 60.7%.
On to `Cc1cccc(/C=C/C(=O)Nc2ncc(Cc3cccc(C)c3)s2)c1`, for which the growth was 17.5% in [1]; 2.82% (active) in test [2]; 8.11% (active) in test [3]; 47.2% in [4]; 22.1% in test [5]; 13% in test [6]. The growth was -19% (active) in test [7], 14.8% in [8], 23.3% in test [9] and 49.8% in [10].
Regarding `COc1cc2nc(Cl)nc(Nc3cccc(C4=Nc5c(N)nc(N)nc5NC(c5ccc(Br)cc5)C4)c3)c2cc1OC` (stereo not given), the growth is 7.34% (active) in test [1]; 19.8% in [2]; 84.3% in test [3]; 28.7% in test [4]; -46.5% (active) in test [5]; 64.7% in test [6]. Besides, the growth in test [7] was 75.5%; in test [8], 107%; in test [9] it was 27.6%; in test [10] it was 99.1%.
As to `CCN(CC)CCn1c2ccc(O)cc2c2sc3cc(OC)ccc3c(=O)c21`, the growth in test [1] is 4.47% (active); in test [2], -13.8% (active); in test [3], 40.7%; in test [4], 25.7%; in test [5], 16.1%; in test [6], 30.5%. Also, the growth in test [7] is 76.7%; in test [8], 28.5%; in test [9] it was -86% (active); in [10], 2.25% (active).
For the molecule `C[C@@H]1C[C@H]2C(=O)O[C@@H](C)C(NC(=O)[C@H](Cc3cc(F)cc(F)c3)NC(=O)Nc3ccc(C4CC4)cc3F)C(=O)N3CCC[C@H]3C(=O)N3CCCC[C@H]3C(=O)N[C@@H](CO)C(=O)N2C1` (stereo not given in full), the growth was 14.1% in test [1]; 25.4% in [2]; 31.5% in test [3]; 27.9% in test [4]; 29.8% in [5]; 11.5% in [6]. Besides, the growth was -15.9% (active) in test [7], 21.3% in test [8], 30.4% in [9] and 41.1% in [10].
Regarding `COc1ccc(/C=N/NC2=NC3C(S2)N(C)C(=O)N3C)cc1` (stereo not given), the growth in test [1] is 28.4%; in test [2], 8.29% (active); in test [3], 8.09% (active); in [4] it was 34.6%; in test [5] it was 27.2%; in test [6] it was 32.1%. Besides, the growth was 31.1% in [7], 38.3% in test [8], 32.7% in test [9] and 53.5% in test [10].
In the case of `Cn1cc(-c2nnc(N)nc2-c2c[nH]c3ccc(F)cc23)c2cc(F)ccc21`, the growth in test [1] was 62%; in test [2] it was 73.8%; in test [3], 100%; in [4], 75.8%; in test [5], 70.6%; in [6], 72.2%. Moreover, the growth in test [7] was 96.8%; in [8], 73.8%; in [9] it was 65.4%; in test [10], 94.4%.
`N#Cc1cccc(CN2CCC3=C(C2)C(=O)N(Cc2ccc(Cl)cc2)C2=NCCN23)c1`: the growth is 17.3% in [1]; 30.8% in test [2]; 60.9% in test [3]; 23.7% in test [4]; 23.3% in test [5]; 24.1% in test [6]. The growth in [7] was 13.1%; in test [8] it was 29.9%; in [9], 47.5%; in test [10] it was 48.3%.
For `NS(=O)(=O)c1ccc(Nc2nc(N/N=C/c3c[nH]c4ccccc34)nc(Nc3ccccc3)n2)cc1`, the growth in test [1] is 75.5%; in test [2], 31.6%; in [3], 70.8%; in [4], 56.7%; in test [5] it was 28.1%; in test [6], 26%. The growth in test [7] is 39.8%; in test [8], 38.3%; in [9], -10.6% (active); in test [10] it was 45.9%.
Consider `N#Cc1c(-c2cccs2)cc(-c2cnccn2)nc1SCC(=O)c1ccc(F)cc1`, for which the growth was 100% in [1]; 105% in [2]; 58.5% in [3]; 97.7% in test [4]; 104% in test [5]; 87.2% in test [6]. In addition, the growth is 96.4% in test [7], 81.1% in test [8], 85.4% in [9] and 100% in test [10].
As to `CCOC(=O)C(=O)/C(=C\c1ccc(Cl)cc1)C(=O)N1C(=S)NC(=O)C1CC(C)C` (stereo not given), the growth in [1] is 92.8%; in test [2], 108%; in test [3] it was 101%; in [4], 99.1%; in test [5], 101%; in [6], 93.6%. The growth in [7] was 92.8%; in [8] it was 91.5%; in [9], 112%; in [10], 95.1%.
Regarding `CCNC(=O)N1CCc2cc(OC)c(OCCc3ccc(OC)cc3)cc2C1c1ccc(Cl)cc1C` (stereo not given), the growth in test [1] is 9.66% (active); in [2] it was 2.45% (active); in test [3], 37.9%; in [4] it was 26%; in [5] it was 13.1%; in [6], 26.1%. Also, the growth in test [7] is -10.8% (active); in test [8], 22.8%; in test [9], 8.72% (active); in test [10], 43.3%.
